Screening results (PubChem BioAssay)
An excerpt weighted towards active compounds, which were near 4% of everything screened.
Peg3 promoter: Peg3 promoter-driven luciferase inhibitors, primary screen, cell-based, HeLa, luciferase luminescence; HeLa PEG-Prom luciferase reporter, overnight; AID 588405, 2011; inhibition, % at 20 µM; actives 1.7% (n = 360,000);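 active = inhibition of at least 50% at 20 µM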
CF NFkB block: inhibitors of PAF-induced NF-kB signaling, primary screen, cell-based, GFP fluorescence, uHTS | actives 0.86% (n = 360,000) | AID 588850, 2011 | KKLEB NF-kB-GFP reporter, GFP fluorescence overnight | inhibition, % at 5 µM;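 active = at least 50% inhibition at 5 µM, scaled per plate between neutral and stimulator controls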;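 note: PAF is a Pseudomonas aeruginosa culture filtrate used as stimulus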
HIF-2a block: HIF-2a reporter inhibitors, primary screen, luminescence, 786-0 RCC cells. 786-0 RCC cells HIF-2a reporter, luciferase luminescence, overnight. inhibition, % at 18.8 µM. actives 0.72% (n = 360,000). AID 624352, 2012;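 active = inhibition of the luminescence signal of 40% or more relative to plate controls, in a single-dose primary screen at 18.75 µM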
KKLEB cytotox: cytotoxicity in KKLEB CF airway cells, primary screen, cytotoxicity control for CF NF-kB inhibitor project, cell-based, uHTS, fluorescence assay plates; KKLEB CF airway cells viability, ATPlite luminescence, overnight; active compounds read low; cells stimulated with P. aeruginosa culture filtrate; activity change (cytotoxicity), % at 5 µM; actives 0.36% (n = 360,000);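 active = corrected activity change at or below -50% at 5 µM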
TROY signal inh: inhibitors of TROY-driven NF-kB signaling, primary screen, Q293 LMP1-TROYcd cells, NF-kB luciferase, uHTS | inhibition, % at 10 µM | actives 0.98% (n = 360,000) | Q293 LMP1-TROYcd NF-kB luciferase reporter, 4 h;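 active = compounds whose plate-normalised and pattern-corrected inhibition of the luciferase reporter signal at the single screening dose is 50% or more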
TWEAK-Fn14 inh: inhibitors of TWEAK-Fn14 signaling, primary screen, luciferase reporter cells, uHTS; TWEAK-stimulated Fn14 reporter cells, luciferase luminescence, 8 h; inhibition, % at 10 µM; actives 2% (n = 360,000); in the data active = inhibition above about 50%
A number is an active result; i = inactive.

SMILES | Peg3 promoter | CF NFkB block | HIF-2a block | KKLEB cytotox | TROY signal inh | TWEAK-Fn14 inh
O=C(O)CCc1ccc(-c2cccs2)n1-c1ccc(C(=O)O)cc1 | i | i | i | i | i | i
CSc1cccc(NC(=O)N2CCc3ccc(NC(=O)c4ccccn4)cc3C2)c1 | i | i | i | i | i | i
O=C(COc1ccccc1)NC(NC(=S)Nc1ccccc1O)C(Cl)(Cl)Cl (stereo not given) | i | i | i | i | i | i
COc1cccc(CN(C)CC(=O)Nc2cccc(S(N)(=O)=O)c2)c1OC | i | i | i | i | i | i
Nc1nc(CSC(=S)N2CCOCC2)nc(Nc2ccccc2)n1 | i | i | i | i | i | i
COc1ccccc1-c1c(C)nn2c(-c3ccccc3)cc(C)nc12 | i | i | i | i | i | i
CCN(CC)CCCNC1=C(Cl)C(=O)c2ccccc2C1=O | i | 64.7 | 83.8 | i | i | i
O=C(CCC(=O)N1CCOc2ccccc21)Nc1ccccc1Br | i | i | i | i | i | i
Cc1cc(NC(=O)CSc2cn(CCNC(=O)c3ccccc3)c3ccccc23)no1 | i | i | i | i | i | i
COCCCN=Cc1c(C)[nH]n(-c2ccc(Br)c(C)c2)c1=O | i | i | i | i | 70.7 | 64.8
COC(=O)C1CCN(C(=O)COC(=O)c2oc3ccccc3c2C)CC1 | i | i | i | i | i | i
Cc1cnc(C)c(Nc2nc(C(N)CCc3ccccc3)cs2)n1 (stereo not given) | i | i | i | i | i | i
COc1ccc(S(=O)(=O)Nc2cccc(S(=O)(=O)N3CCCCCC3)c2)cc1 | i | i | i | i | i | i
COc1ccc(C(=O)c2ccc(Cl)c([N+](=O)[O-])c2)cc1 | i | 64 | i | i | i | i
Cc1cc(C)c2nc(N(CCCN(C)C)C(=O)c3ccc4c(c3)OCCO4)sc2c1 | 97.7 | i | i | i | i | i
Oc1ccc(/C=N/Nc2ccnc3cc(Cl)ccc23)cc1O | 74.0 | i | i | i | i | i
CC(C)(Oc1ccc(F)cc1)C(=O)OCC(=O)c1ccc(S(C)(=O)=O)cc1 | i | i | i | i | i | i
CCCC(=O)N1CCN(c2ccc(NC(=O)c3cc4ccccc4o3)cc2Cl)CC1 | 104 | i | i | i | 81 | 95
Cn1ncc2c(Nc3cccc(Cl)c3)nc(Nc3cccc(Cl)c3)nc21 | i | i | i | i | i | 60
Cc1cccc(-c2cc3c(nn2)-c2ccccc2C3=O)c1 | i | i | i | i | i | 50
COc1ccc(NC(=O)c2ccc(C#N)cc2)cc1NS(=O)(=O)c1ccc(F)cc1 | i | i | i | i | i | i
COc1ccc(-c2cc(C(F)(F)F)nc(S(=O)(=O)CCCC(=O)Nc3cccc(O)c3)n2)cc1OC | 96 | 86 | i | -80 | 53 | 96
CC(C)(Oc1ccc(Cl)cc1)C(=O)NC1CC1 | i | i | i | i | i | i
N#CC(C#N)=NNc1ccc(S(=O)(=O)N2CCCCC2)cc1 | i | 71 | i | i | 59 | i
Cc1ccc2nc(-c3ccc(NC(=O)COC(=O)c4ccc([N+](=O)[O-])o4)cc3)sc2c1 | i | i | i | i | i | 77.7
SMILES | Peg3 promoter | CF NFkB block | HIF-2a block | KKLEB cytotox | TROY signal inh | TWEAK-Fn14 inh
O=C(Nc1ccccc1)SC1CCCCC1 | i | i | i | i | i | i
Cc1c(C(=O)N/N=C/c2ccc(Cl)cc2)[nH]c2ccc(Cl)cc12 | i | 61.5 | i | i | i | i
C=CCn1c(SCC(=O)c2cccs2)nc2sc(CC)cc2c1=O | i | i | i | i | i | 79
CCCOC1CCCN(C(=O)c2ccc(OC)c(OC3CCN(C(C)C)CC3)c2)C1 (stereo not given) | i | i | i | i | i | i
Cc1nc2cc(N3CCCCC3)c(NC(=O)c3cccnc3)cc2c(=O)n1Cc1ccccc1 | i | i | i | i | i | i
C=CC(=O)N1C/C(=C/c2ccc(Cl)cc2)C(=O)/C(=C\c2ccc(Cl)cc2)C1 | 103.4 | 87.3 | 83.5 | -97.3 | 84.6 | 107.2
CN1CCN(c2ccc(CNC(=O)c3ccc(-c4ccnn4C)c4ccoc34)cc2)CC1 | i | i | i | i | i | i
